# Reference: PubChem BioAssay (EPA / NIEHS)
# The source made the active and inactive calls. Rule for the calls, unless noted: active = hit-call score of the fitted dose curve at least 0.9, where 1 is the maximum; inconclusive = response in the unintended direction; inactive = score below 0.9.
# Target: Estrogen receptor beta (Homo sapiens) (UniProt Q92731)
# Test: OT_ER_ERbERb_1440: Odyssey Thera (OT) 24-hour HEK293T Protein-Complementation Assay for Estrogen Receptor-beta/-beta Homodimer (AID 2283380);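 note: scored as signal increase over DMSO baseline for both agonists and antagonists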
# Method in brief: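 HEK293T cells stably expressing ER beta LBD (aa 310-547) homodimer fragment-complementation reporter, dosed 24 h. Cells formaldehyde-fixed, Draq5-stained; gain in nuclear (agonist) or nuclear plus cytoplasmic (antagonist) fluorescence versus DMSO read by laser scanning cytometry.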
# Sequence of Estrogen receptor beta (Homo sapiens) (Q92731 whole entry, looked up): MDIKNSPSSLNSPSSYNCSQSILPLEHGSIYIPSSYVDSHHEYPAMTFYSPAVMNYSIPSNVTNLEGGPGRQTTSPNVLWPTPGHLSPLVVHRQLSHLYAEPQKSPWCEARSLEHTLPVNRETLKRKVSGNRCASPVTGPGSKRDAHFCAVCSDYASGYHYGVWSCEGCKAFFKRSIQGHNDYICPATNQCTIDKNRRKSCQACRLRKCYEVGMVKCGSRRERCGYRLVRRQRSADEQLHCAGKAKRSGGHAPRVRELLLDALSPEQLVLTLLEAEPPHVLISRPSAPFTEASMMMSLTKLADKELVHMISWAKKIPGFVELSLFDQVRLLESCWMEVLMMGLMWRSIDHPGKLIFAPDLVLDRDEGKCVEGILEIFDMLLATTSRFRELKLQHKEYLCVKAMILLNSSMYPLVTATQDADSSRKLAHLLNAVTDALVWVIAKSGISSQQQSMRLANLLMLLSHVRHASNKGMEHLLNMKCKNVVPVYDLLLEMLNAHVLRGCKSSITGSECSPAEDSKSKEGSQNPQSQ
SMILES,outcome,AC50
O=C(O)CCN(C1(C(=O)NO)CCCC1)S(=O)(=O)c1ccc(Oc2ccc(F)cc2)cc1,inactive,–
C1N2CN3CN1CN(C2)C3,inactive,–
O=C1OC(=O)C2C3C=CC(C3)C12 (configuration not stated),inactive,–
CN(C)c1ccc(Cc2ccc(N(C)C)cc2)cc1,inactive,–
On1ccccc1=S,inactive,–
Cc1ccc(N)cc1O,inactive,–
CCNc1ccccc1,inactive,–
CC(C)=CCCC(C)CCO (configuration not stated),inactive,–
CC(C)CC(C)(O)C#CC(C)(O)CC(C)C (configuration not stated),inactive,–
C1=CCCC=CCCC=CCC1,inactive,–
CC1(C)C(=O)N(Br)C(=O)N1Br,inactive,–
Nc1cccc(N)c1,inactive,–
COc1ccc2sc(C(=O)Nc3nnn[nH]3)c(OC(C)C)c2c1,inactive,–
Cn1c(=O)cc(Oc2ccc(F)cc2F)c2cnc(NCC(C)(C)O)nc21,inactive,–
CC[C@H]1OC(=O)[C@H](C)[C@@H](O[C@H]2C[C@@](C)(OC)[C@@H](O)[C@H](C)O2)[C@H](C)[C@@H](O[C@@H]2O[C@H](C)C[C@H](N(C)C)[C@H]2O)[C@](C)(O)C[C@@H](C)C(=O)[C@H](C)[C@@H](O)[C@]1(C)O,inactive,–
CCOC(=O)CC(CC(=O)OCC)(OC(C)=O)C(=O)OCC,inactive,–
Nc1nc2ncc(CNc3ccc(C(=O)N[C@@H](CCC(=O)O)C(=O)O)cc3)nc2c(=O)[nH]1,inactive,–
Cc1ccc(O)cc1,inactive,–
CCCCCCCCCCCCCCCO,inactive,–
O=C(O)c1cccc(N(Cc2cccnc2)c2ccc(OC(F)F)c(OC(F)F)c2)c1,inactive,–
O=C(CCCCCCCCc1cccnc1)N1CCC(C=C(c2ccccc2)c2ccccc2)CC1,–,11.9 µM (active)
CCOCCO,inactive,–

# Target: Estrogen receptor (Homo sapiens) (UniProt P03372)
# Test: OT_ERa_GFPERaERE_0480: Odyssey Thera (OT) 8-hour HeLa Transcription Induction Assay for Estrogen Receptor (AID 2283381; active = hit-call score of the fitted dose curve at least 0.9, where 1 is the maximum; inactive = score below 0.9)
# Method in brief: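 HeLa cells expressing GFP reporter under estrogen response element, imaged 8 h after dosing. GFP induction quantified by high-content fluorescence microscopy image analysis; gain of signal fitted versus DMSO.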
# Sequence of Estrogen receptor (Homo sapiens) (P03372 whole entry, looked up): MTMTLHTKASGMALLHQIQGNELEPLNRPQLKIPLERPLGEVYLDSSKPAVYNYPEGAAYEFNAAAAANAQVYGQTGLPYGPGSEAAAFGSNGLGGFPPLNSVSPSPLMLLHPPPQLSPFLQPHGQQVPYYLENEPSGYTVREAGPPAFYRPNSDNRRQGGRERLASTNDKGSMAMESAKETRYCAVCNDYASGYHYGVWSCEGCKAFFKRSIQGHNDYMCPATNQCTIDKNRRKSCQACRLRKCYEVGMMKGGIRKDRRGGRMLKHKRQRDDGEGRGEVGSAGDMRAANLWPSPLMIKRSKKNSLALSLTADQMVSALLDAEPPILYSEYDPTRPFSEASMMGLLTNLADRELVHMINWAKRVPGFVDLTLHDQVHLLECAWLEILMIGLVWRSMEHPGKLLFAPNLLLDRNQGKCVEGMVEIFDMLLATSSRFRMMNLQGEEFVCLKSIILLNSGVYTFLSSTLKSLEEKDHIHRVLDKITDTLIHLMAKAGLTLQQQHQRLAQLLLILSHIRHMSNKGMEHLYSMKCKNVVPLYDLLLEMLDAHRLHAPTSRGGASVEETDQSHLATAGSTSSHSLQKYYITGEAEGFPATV
row,SMILES,outcome
1,O=C(O)c1cccc(Oc2ccccc2)c1,inactive
2,Cc1ccc(N)cc1O,inactive
3,CC(C)=CCCC(C)CCO (configuration not stated),inactive
4,COc1ccc2sc(C(=O)Nc3nnn[nH]3)c(OC(C)C)c2c1,inactive
5,Cn1c(=O)cc(Oc2ccc(F)cc2F)c2cnc(NCC(C)(C)O)nc21,inactive

# Target: Estrogen receptor (Homo sapiens) (UniProt P03372)
# Test: OT_ERa_GFPERaERE_0120: Odyssey Thera (OT) 2-hour HeLa Transcription Induction Assay for Estrogen Receptor (AID 2283382)
# Method in brief: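 HeLa cells were dosed for 2 h, then GFP reporter induction was quantified by fluorescence microscopy with high-content image analysis. Gain of signal fitted against DMSO baseline.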
row,SMILES,outcome
1,O=C(O)c1cccc(Oc2ccccc2)c1,inactive
2,Cc1ccc(N)cc1O,inactive
3,CC(C)=CCCC(C)CCO (configuration not stated),inactive
4,COc1ccc2sc(C(=O)Nc3nnn[nH]3)c(OC(C)C)c2c1,inactive
5,Cn1c(=O)cc(Oc2ccc(F)cc2F)c2cnc(NCC(C)(C)O)nc21,inactive
